Screening results (PubChem)
HER2 expr 66K: lowers expression of human Her2 kinase. SKBR-3 HER2 protein level, AlphaScreen, 18-24 h; hits give low values. HER2 level % of control, % at 10 µM. 65,000 compounds, 0.69% hits. AID 645;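 active = HER2 level under 5% of the carrier-only control; inconclusive = no clear call, values can overlap the other calls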;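 note: 100% = DMSO carrier and 0% = 500 nM PU-H71 HSP90 inhibitor; lower value means stronger loss of Her2 protein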
PLAP activator: human PLAP activation; P05187; purified PLAP enzyme, luminescent substrate read-out; hits give high values; activation fold at 20 µM; 96,000 compounds, 1.2% hits; in the data active = activation fold above about 2
M1 antag: blocks the rat M1 muscarinic receptor response to acetylcholine. P08482. B-score at 10 µM. CHO-M1 cells, Fluo-4 calcium, ACh EC80 antagonist mode; hits give low values. 64,000 compounds, 3.4% hits;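 active = calcium fluorescence response, raw or row-and-column corrected B-score, differing from the plate sample mean either way at a set confidence level, mostly lower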
Cav3 T inh: human Cav3.2 channel inhibition, primary screen; O95180; Cav3.2-expressing cells, Fluo-4 calcium fluorescence FDSS; hits give low values; B-score at 10 µM; 100,000 compounds, 4% hits; AID 449739;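 active = single-dose well whose peak fluorescence ratio is a statistical outlier from its plate by either plate-standardised score or position-corrected B-score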
M1 ag: M1 muscarinic receptor agonism. CHO-M1 cells, Fluo-4 calcium fluorescence, agonist mode; hits give high values. B-score at 10 µM. 64,000 compounds, 3% hits. AID 626;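 active = fluorescence rise, raw or as B-score row- and column-corrected plate score, outside the 99.7% band of its plate's samples, either direction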
M1 agonist conf: confirmation of rat M1 muscarinic receptor agonists | shares compounds with M1 ag | AID 1488 | 1,700 compounds, 19% hits | CHO-M1 cells, Fluo-4 calcium fluorescence, agonist mode; actives lie on both sides | fluorescence change (max-min) at 10 µM;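 active = fluorescence change differs from the solvent-only DMSO control mean at a set confidence level in both duplicate runs; inconclusive = differs from solvent-only control mean in just one of two runs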;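 note: an EC20 dose of acetylcholine follows compound addition during the same imaging run; raw fluorescence intensity difference in instrument units with no normalization to controls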
M4 agonist ctr: counter-screen for M1 agonists: activity at rat M4 receptor | AID 1741 | CHO M4/Gqi5 cells, Fluo-4 calcium fluorescence, agonist mode; actives lie on both sides | shares compounds with M1 ag | fluorescence change (max-min) at 10 µM | 1,700 compounds, 9% hits;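 active = fluorescence change differing from the plate's solvent-only control wells at 99.7% confidence in both duplicates, whether higher or lower; inconclusive = differs from solvent controls in only one of two duplicates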
Target sequence (P08485 whole entry, looked up): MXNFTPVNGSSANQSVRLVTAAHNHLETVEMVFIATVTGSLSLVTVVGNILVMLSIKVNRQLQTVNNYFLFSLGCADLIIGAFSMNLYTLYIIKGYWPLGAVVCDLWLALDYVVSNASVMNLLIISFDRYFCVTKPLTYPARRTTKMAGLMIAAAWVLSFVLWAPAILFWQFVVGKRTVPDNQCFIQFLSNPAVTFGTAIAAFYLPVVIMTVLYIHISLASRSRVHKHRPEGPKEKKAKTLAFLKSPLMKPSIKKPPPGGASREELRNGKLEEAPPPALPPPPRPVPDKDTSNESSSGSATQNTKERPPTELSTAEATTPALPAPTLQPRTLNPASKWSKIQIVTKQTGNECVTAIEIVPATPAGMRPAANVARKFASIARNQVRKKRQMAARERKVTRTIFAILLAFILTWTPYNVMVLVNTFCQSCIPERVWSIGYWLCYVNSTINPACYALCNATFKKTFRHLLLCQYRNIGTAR
Active calls of the source: *; ? = inconclusive; · = no result given. Rows were chosen to be rich in hits. Some 7.9% of all compounds tested hit in one or more screens of this group.

SMILES	HER2 expr 66K	PLAP activator	M1 antag	Cav3 T inh	M1 ag	M1 agonist conf	M4 agonist ctr
CCC(C)NC(=O)CC(NS(=O)(=O)c1ccc(Cl)cc1)c1ccco1 (centres undefined)	108	1	·	-0.015	·	·	·
O=C(CN1C(=O)c2ccccc2S1(=O)=O)Nc1ccccc1	·	1.1	·	·	·	·	·
O=S(=O)(c1ccc2c(c1)OCCCO2)N1CCNCC1	98	0.9	-0.42	0.67	-1.5	·	·
CCOC(=O)CNC(=O)CSc1nnc(-c2ccco2)n1N	91	1.1	1.2	-0.44	2.3*	-27*	-89*
CS(=O)(=O)N1CCN(CC2CC3C=CC2C3)CC1 (centres undefined)	92	0.9	-6.8*	-0.39	37*	208*	-53
COC(=O)c1ccc2c(=O)sc(N3CCC(C(N)=O)CC3)nc2c1	89	1	0.36	·	24*	132*	136*
Cc1ccc(-n2c(CSc3nc(C)cc(C)n3)nnc2SCC(=O)N2CCCC2)cc1	84	1.4	0.074	-0.037	0.17	·	·
Cc1nn(-c2ccccc2)c(Cl)c1C(=O)N1CCN(c2ncnc3c2cnn3-c2ccccc2)CC1	7	1.1	-3.4*	-3.5	2.5*	-27*	-57
Cc1ccc2nc(-c3ccccn3)cc(C(=O)NC3CCN(C)CC3)c2c1	53	1.7	-0.18	-0.073	-2.3*	-20	-46
CC(=O)O[C@@H]1[C@@]2(C)O[C@H]2CC[C@]23O[C@H]2[C@H](OC3=O)C2=C(C)C(=O)O[C@@]21O	·	·	·	-0.46	·	·	·
O=C(NC(Cc1c[nH]c2ccccc12)C(=O)O)c1ccco1 (centres undefined)	·	1.1	·	0.24	·	·	·
Cc1ccc(Cl)cc1N1CCN(C(=O)C2CCN(S(=O)(=O)c3c(C)nn(C)c3C)CC2)CC1	65	1.4	-2.6*	·	8*	?	-59
CC(=O)Nc1nc2n(n1)C(c1ccc(F)cc1)C=C(c1ccccc1)N2 (centres undefined)	120	1.1	-0.31	-0.52	7.6*	119*	93*
c1ccc2c(-c3nc(C4CCCCC4)no3)cc(-c3ccncc3)nc2c1	124	1	-0.44	0.0041	-0.24	·	·
COc1cccc(C2Nc3cc(Cl)c(S(N)(=O)=O)cc3S(=O)(=O)N2)c1 (centres undefined)	·	0.6	·	-0.091	·	·	·
CCC(=O)N1CCN(c2ccccc2NC(=O)COc2cccc(C)c2)CC1	75	1.5	-0.6	-2.2	2.6	·	·
O=c1nc2ccccc2c2n1CC(CN1CCN(c3ccccc3F)CC1)N2 (centres undefined)	·	1.2	·	0.55	·	·	·
CC(=O)c1c(C)n(CC(=O)NCc2ccc3c(c2)OCO3)c2ccccc12	89	0.9	-0.49	-2.9	3.4*	?	-37
Cc1cc(NC(=O)CCN2C(=O)C3C4C=CC(C4)C3C2=O)c2ccccc2n1 (centres undefined)	83	1.2	-0.28	-0.58	3.3*	-7.2	-22
CSc1ncc(Cl)c(C(=O)NCc2ccc3c(c2)OCO3)n1	96	1.1	1.4	-0.0002	-1.1	·	·
CN(C)S(=O)(=O)c1cccc(NC(=O)COC(=O)c2ccc(Br)o2)c1	·	0.8	·	-0.45	·	·	·
CC(C)COC(=O)NCCOC(=O)Nc1cccc(Cl)c1	123	0.8	-2.2*	-5.7*	7.5*	-0.81	-85*
COc1ccccc1OCC(O)Cn1c(Br)nc2c1c(=O)[nH]c(=O)n2C (centres undefined)	90	0.9	-0.12	-0.0075	4*	-12	-21
N=c1nc(N2CCCCC2)cc(N)n1O	82	·	-0.32	0.098	10*	-4.4	-26
CC(=O)N1C(=O)C(=C2C=C(C)OC(C)=C2)c2ccccc21	70	0.8	-0.84	-3.9	28*	?	52
SMILES	HER2 expr 66K	PLAP activator	M1 antag	Cav3 T inh	M1 ag	M1 agonist conf	M4 agonist ctr
Cc1cc(C(=O)CSc2nnc(Nc3ccccc3)s2)c(C)n1CC1CCCO1 (centres undefined)	99	0.8	-0.21	-1.6	-0.31	·	·
CCCn1nc(-c2ccccc2)c2nc3ccccc3nc21	106	0.9	0.5	-2.2	475*	492*	1201*
Cc1ccc(S(=O)(=O)c2cccc(S(=O)(=O)N3CCCC3)c2)cc1S(=O)(=O)N1CCCC1	109	1.5	-6.4*	-0.3	4.2*	-13	?
CC(C)Cn1c(=O)c(C(=O)Nc2cnccn2)c(O)c2ccccc21	34	1.2	0.0054	·	-0.63	·	·
CCOC(=O)C1CCCN(C(=O)c2cc3nc(-c4cccc(OC)c4)cc(C(F)(F)F)n3n2)C1 (centres undefined)	114	1.2	-1.5	-2.6	3.7*	-15	-28
CC(=O)OC(/C(O)=C(\C#N)c1nc2ccccc2[nH]1)c1ccccc1 (centres undefined)	98	1.5	-0.025	0.34	-0.77	·	·
COc1ccc(-c2n[nH]c(C)c2-c2ccc(Cl)cc2)c(O)c1	·	1.5	·	-1.4	·	·	·
N#CCCSc1ccccc1NC(=O)c1ccc(S(=O)(=O)N2CCCC2)cc1	67	0.9	0.43	-0.07	0.48	·	·
COc1ccccc1NCCC(=O)OCC(=O)Nc1ccc(Cl)cn1	87	1.1	-0.2	-0.97	-1.1	·	·
CCOCN(C(=O)Cn1c(COC)nc2ccccc21)c1c(C)cccc1CC	·	1.6	·	-3.3*	·	·	·
O=C(Cn1cnc2c(nnn2-c2ccc(F)cc2)c1=O)N1CCCc2ccccc21	102	1	0.44	0.0071	-3.2*	16	-41
Cn1c(=O)c2c(SCC(=O)c3ccccc3)nc(C3CC3)nc2n(C)c1=O	114	0.9	-1	-0.28	2.7*	-13	-44
CC(C)(C)OC(=O)N1CCC2(CC1)Oc1ccc(Cl)cc1C(=O)C21CC(c2ccc(Cl)cc2)=NO1 (centres undefined)	·	·	·	-0.48	·	·	·
CC(C)Cn1cc(C(=O)NCCCOC(C)C)c2c3ccccc3n(C)c2c1=O	·	1	·	1.2	·	·	·
CCN(CC)C(=O)CSc1ncnc2c1nnn2-c1ccc(OC)cc1	81	0.9	0.4	0.57	0.29	·	·
CCOC(=O)C1CCCN(CCC(=O)Nc2ccc3c(c2)CCC3)C1 (centres undefined)	122	1.4	-3.6*	-2.5	16*	150*	-21
CC(=O)C1=C(C)Nc2ncnn2C1c1ccc(Cl)cc1 (centres undefined)	105	0.9	1	0.1	0.75	·	·
O=C1c2ccccc2C(=O)N1CCN1CCCCC1	89	1.1	0.33	·	0.21	·	·
N#CC1(c2nc3ccccc3[nH]2)CC1c1ccc2c(c1)OCO2 (centres undefined)	97	0.9	0.29	0.013	2.9*	-34*	-82
Cc1ccc(C)c(N2CCN(C(=O)c3cc4ccccn4n3)CC2)c1	87	1.2	-0.77	-2.3	31*	55	10
O=C(c1ccco1)N1CCN(c2ncnc3scc(-c4ccccc4)c23)CC1	·	1.9	·	-0.42	·	·	·
O=C1CSC(c2cn(-c3ccccc3)nc2-c2cc3ccccc3oc2=O)N1Cc1ccccc1 (centres undefined)	·	0.9	·	-0.089	·	·	·
O=C(Nc1ccccc1)Nc1ccc(S(=O)(=O)N2CCCCC2)cc1	94	1	-0.67	-2.5	3.5*	-14	-28
O=C(CCC(=O)N1CCN(S(=O)(=O)c2ccc(Cl)cc2)CC1)NC1CCCc2ccccc21 (centres undefined)	·	1.2	·	-5.2*	·	·	·
O=C(CC1SC(=Nc2ccccc2)N(CCCO)C1=O)Nc1ccc(Cl)cc1 (centres undefined)	67	1.5	-0.89	-3.4	4.4*	-4.6	?
CCOC(=O)C1=C(CSc2nc(C)cc(C)c2C#N)OC(N)=C(C#N)C1c1cccs1 (centres undefined)	118	1.1	0.26	0.18	-0.8	·	·
